High-throughput results as filed in PubChem.
ELG1 genotox: qHTS screen for small molecules that induce genotoxicity in human embryonic kidney (HEK293T) cells expressing luciferase-tagged ELG1 | HEK293T ELG1-luciferase reporter, luminescence, 16 h | Potency, µM (top dose mostly 46 µM), for the others: at the highest dose activity change, positive = activation, most hits filed as activators | 1.3% of 330,000 active | AID 504466, 2011; further: % of control where 0% means no effect; nearly all actives have a fitted effect of over 60% in size
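Quantitative HTS format in 1536-well plates. HEK293T ELG1-luciferase reporter cells receive test compound and are incubated 16 hr at 37 °C, 5% CO2; ONE-Glo added, 30 min room temperature, then luminescence read.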
KinaseGlo FLuc: Counterscreen for Luciferase (Kinase-Glo TM) Inhibition. Potency, µM (series often up to 38.3 µM), for the others: at the top dose activity change, negative = inhibition, hits mostly inhibitors. Kinase-Glo luciferase, ATP luminescence, 8 min. Luciferin 4-monooxygenase (Photuris pensylvanica), Q27757. 0.28% of 200,000 active; further: on the % scale 0 is the no-effect control and ±100 the full control effect; nearly all actives have a fitted effect of over 60% in size
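Inhibition of Kinase-Glo luciferase light generation was assessed at 10 uM ATP in pH 7.2 imidazole buffer, with luminescence measured after eight minutes at ambient temperature.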
Rab9 promoter act: qHTS Assay for Rab9 Promoter Activators | Potency, µM (titrated, usually from 9.22 µM), inactives show top-dose activation, negative = inhibition, actives largely listed as activators | 2.8% of 320,000 active | Huh7 Rab9 promoter-luciferase reporter, luminescence, 24 h | AID 485297, 2010; further: % of control where 0% means no effect; nearly all actives have a fitted effect of over 60% in size
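Promoter activation is measured as luciferase luminescence in Huh7 cells stably transfected with a Rab9 promoter–luciferase construct, following 24 h compound exposure at 37 °C and 10 min reagent incubation at ambient temperature.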
SMN2 splice enh: qHTS Assay for Enhancers of SMN2 Splice Variant Expression; HEK293 SMN2-luciferase splicing reporter, luminescence, 30-36 h; Potency, µM (highest dose often 46.1 µM), for the others: top-dose activity change, positive = activation, usual class: activators; 2.8% of 210,000 active; AID 1458, 2008; further: % of control where 0% means no effect; nearly all actives have a fitted effect of over 55% in size
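qHTS luciferase splicing reporter: luminescence rises when SMN2 exon 7 is included in transfected HEK293 cells. Compound exposure lasted 30-36 h at 37C, with 4.5 mM final sodium butyrate as control, followed by a ONE-Glo read.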
FLuc modulator: qHTS profiling assay for firefly luciferase inhibitor/activator using purifed enzyme and Km concentrations of substrates (counterscreen for miR-21 project); Potency, µM (top dose mostly 57.5 µM), inactives show top-dose activity change, negative = inhibition, hits mostly inhibitors; 6.9% of 360,000 active; Luciferin 4-monooxygenase (Photinus pyralis), P08659; purified FLuc, Km substrates, luminescence inhibition;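 further: plate controls were vehicle for no effect and reference inhibitor for full effect; nearly all actives have a fitted effect of over 55% in size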
Target sequence (P08659 whole entry, looked up): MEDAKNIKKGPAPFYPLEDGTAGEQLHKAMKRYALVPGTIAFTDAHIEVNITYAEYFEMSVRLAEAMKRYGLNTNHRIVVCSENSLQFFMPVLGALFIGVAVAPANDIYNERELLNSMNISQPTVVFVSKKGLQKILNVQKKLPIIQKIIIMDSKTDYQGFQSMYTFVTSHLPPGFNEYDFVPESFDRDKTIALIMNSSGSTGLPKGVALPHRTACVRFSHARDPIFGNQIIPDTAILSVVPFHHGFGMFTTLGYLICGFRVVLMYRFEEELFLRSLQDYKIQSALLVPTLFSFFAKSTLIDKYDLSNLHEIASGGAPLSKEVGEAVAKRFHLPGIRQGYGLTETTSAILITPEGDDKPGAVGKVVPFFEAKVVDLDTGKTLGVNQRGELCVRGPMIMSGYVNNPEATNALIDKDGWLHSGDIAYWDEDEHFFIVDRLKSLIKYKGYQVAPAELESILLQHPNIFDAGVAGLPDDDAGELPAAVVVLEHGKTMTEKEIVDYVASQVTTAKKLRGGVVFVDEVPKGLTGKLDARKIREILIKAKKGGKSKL
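Purified P. pyralis luciferase, 10 nM final, with Km-level 10 uM D-luciferin and 10 uM ATP in 50 mM Tris acetate pH 7.5, 10 mM Mg acetate, 0.01% Tween-20, 0.05% BSA; 6-point qHTS titration about 60 µM downward; luminescence read.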
NPC1 prom act: qHTS Assay for NPC1 Promoter Activators | Huh7 NPC1 promoter luciferase reporter, 24 h | Potency, µM (highest dose often 9.22 µM), inactives show at the highest dose activation, usual class: activators | 2.4% of 320,000 active | AID 485313, 2010; further: % of control where 0% means no effect; nearly all actives have a fitted effect of over 60% in size
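Quantitative HTS used a cell-based reporter: Huh7 cells stably bearing the NPC1 promoter upstream of luciferase were treated with compounds for 24 h, and promoter activation was read as luminescence.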
Numbers without * were called inactive; u = inconclusive; x = not tested or not shown; [ ] = dose if it differs, or a comment. Only some compounds are listed: those with a hit (about 7.3% of all), similar ones and a draw of the others. The call rests on the fitted dose curve; in most records, active means well fitted curve in the direction sought with a large enough effect; inconclusive means small, poorly fitted or top-dose-only effect, or another doubt; inactive means no such curve, though single readings can be large; an effect the other way counts as inactive or inconclusive. Potency means the concentration at half of the fitted maximal effect.

SMILES	ELG1 genotox	KinaseGlo FLuc	Rab9 promoter act	SMN2 splice enh	FLuc modulator	NPC1 prom act
CC(=O)Nc1scc(C)c1-c1nc2ccccc2s1	-6%	x	-2%	x	4%	-2%
COc1ccccc1CNc1ncnc2c1cnn2-c1ccc(C)cc1	x	x	x	x	17µM*	x
C/C(=N/NS(=O)(=O)c1ccc(C)cc1)P(=O)(O)O	x	-1%[7.66 µM]	x	-4%[9.22 µM]	x	x
Fc1ccc(-n2[nH]nnc2=S)cc1N1CCCC1	13%	1%	15%	1%	24µM*	16%
Cc1ccc(-n2nnnc2SCC(=O)Nc2ccc(N3CCN(C)CC3)cc2)c(C)c1	-1%	x	-11%	x	-2%	6%
COc1ccc(C(=O)N[C@H](C(=O)Nc2nc3ccccc3[nH]2)C(C)C)cc1	12µM*	-14%	-5%	10µM*	6.7µM*	15%
CCOc1ccc(CNC(=O)C2CCN(c3nc4ccccc4nc3C(F)(F)F)CC2)cc1OC	x	x	x	x	-2%	x
COc1ccc(C(=O)Nc2cc(C)c(NC(=O)c3ccccn3)cn2)cc1	2%	x	u	x	1.1µM*	u
CCN(CC)CCCC(C)NC(=O)c1ccc(-n2c(=O)c(=O)[nH]c3ccccc32)cc1 (stereo not given)	x	-1%	x	x	x	x
O=C(Nc1ccc2ccccc2n1)C1CCCCC1	u	x	0.79µM*	x	6µM*	1.1µM*
O=C(NC(=S)Nc1ccc2c(c1)OCO2)c1ccc(Cl)cc1	u	-2%	2.2µM*	13µM*	u	4µM*
Cc1ccc(-c2nc3nc(C)cc(N4CCN(c5cccc(C)c5)C(C)C4)n3n2)cc1 (stereo not given)	x	x	x	2%	8.5µM*	x
CC(=O)Oc1ccc(C(=O)Cc2ccccn2)c(O)c1	1%	0%	-3%	-5%	17µM*	-1%
CCCCN(CC)CCNC(=O)CN1C(=O)COc2ccc(S(=O)(=O)N3CCOCC3)cc21	x	x	x	11%	0%	x
O=C(Nc1cc2ccc(O)cc2oc1=O)c1ccccc1	x	x	x	x	5.4µM*	x
COc1cc2[nH]c(C(=O)N3CCC(Cc4ccccc4)CC3)cc2c(OC)c1OC	-4%	x	-7%	x	24µM*	0%
CC1(C)Cc2c(sc(NC(=O)C(=O)N3CCCCC3)c2C(=O)O)CO1	-1%	x	-2%	x	-3%	4%
C/C(=N\NC(=S)NCc1ccccc1)c1ccc(C#N)cc1	7%	-1%	-2%	9%	1%	-3%
Cc1ccc(C=Nc2cccnc2N)cc1	-2%	-2%	2%	u	6.7µM*	-3%
CC(C)C(=O)Nc1cccc(C(=O)Nc2nnc(C(F)(F)F)s2)c1	x	x	x	14%	17µM*	x
Cc1cccc2c1Oc1ccccc1[C@@H]2NC(=O)c1ccc([N+](=O)[O-])cc1	x	-7%[7.66 µM]	x	-3%[9.22 µM]	x	x
COc1ccc(CCNC(=O)C2COc3ccccc3C2)cc1OC (stereo not given)	x	x	x	x	4%	x
Cc1cccc(OCCSc2nc3ccc(NC(=O)c4cccs4)cc3s2)c1	x	x	x	x	1%	x
Cc1ccc2nc(Cl)c(/C=N/Nc3ccc(C(=O)O)cc3)cc2c1	u	x	0.45µM*	x	0.067µM*	0.32µM*
c1ccc2c(-n3cccn3)cccc2c1	u	-4%	24%	-4%	15µM*	u
SMILES	ELG1 genotox	KinaseGlo FLuc	Rab9 promoter act	SMN2 splice enh	FLuc modulator	NPC1 prom act
CCOCCCNC(=O)c1cnc2sc(N3CCCCC3)nn2c1=O	x	x	x	x	-2%	x
O=C(O)CCCc1nc(-c2ccc(Cl)cc2)no1	1%	2%	21%	3%	u	0%
Cc1ccccc1/C=N/N=C1/NC(=O)CCS1	10%	x	1%	x	u	16%
COc1ccccc1OCCCOc1ccc([N+](=O)[O-])cc1Cl	16%	-5%	4.5µM*	u	5.4µM*	u
C[C@@H]1CC=C[C@H]2[C@H]1C(=O)N(Cc1ccccc1)[C@H]2c1ccc(-c2ccc(F)cc2)cc1F	-5%	x	-7%	x	3%	-9%
CCC(O)c1nc2ccccc2n1CCOc1cc(C)cc(C)c1 (stereo not given)	x	x	x	4%	-10%	x
O=C(/C=C/c1ccc(OCc2ccccc2)cc1)c1cccs1	x	0%	x	x	x	x
CCCCc1nc2ccccc2[nH]1	0%	5%	-5%	6%	2%	2%
O=C(Nc1ccccc1)c1ccc(-c2ccccc2Cl)o1	u	-3%	u	u	6µM*	29%
O=C(Nc1ccccc1C(F)(F)F)c1ccccc1Br	2%	-1%	3%	-22%	-4%	-3%
O=C(Nc1ccc2c(c1)OCO2)c1ccc2c(c1)OCO2	u	u	0.56µM*	5µM*	2.1µM*	0.79µM*
O=c1oc2ccccc2c(O)c1C=NCc1ccccn1	-9%	-8%	-3%	4%	u	-10%
CCCCC(=O)Nc1cccc(NC(=O)c2ccc(Br)o2)c1	-2%	-11%	u	35µM*	5%[2.3 µM]	2%
Cc1ccc(CNC(=O)COCc2cc(-c3ccc4c(c3)OCO4)on2)cc1	x	x	x	x	-14%	x
Cn1cccc1C(=O)N1CCC2(CC1)CCN(c1ccccn1)CC2	x	-4%	x	-46%	x	x
COc1ccccc1CN1CCC2(CC1)CCN(S(=O)(=O)c1ccccc1)CC2	x	1%	x	-16%	x	x
CCOC(=O)c1sc(NC(=O)c2c(-c3ccccc3)c(-c3ccccc3)nn(C)c2=O)nc1C	x	x	x	-11%	u	x
CCc1ccc2nc3n[nH]c(N)c3cc2c1	13µM*	-23%	2.8µM*	u	4.8µM*	u
Cc1nc2scc(C)n2c(=O)c1S(=O)(=O)Nc1cccc(C(F)(F)F)c1	x	x	x	-18%	-13%	x
CCc1nnc(NC(=O)c2ccncc2)s1	8%	-6%	1%	-3%	-17%	-2%
Cc1oc2cc3oc(=O)c(CCC(=O)N(C)CC(=O)O)c(C)c3cc2c1C	1%	x	-7%	x	7.6µM*	-4%
